The nature of test [1]: qHTS assay to identify small molecule agonists of the TGF-beta/Smad signaling pathway - cell viability counter screen (AID 1346829). Note: top concentration of the series differs between compounds; nearly all actives have a fitted effect of over 45% in size. The gist of the method: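 Tox21 qHTS format: SBE-bla HEK 293T cells treated with DMSO-dissolved compounds for 5 hr; CellTiter-Glo luminescence after 30 min at room temperature.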
(In qHTS, concentration-response curves come from the screen itself.)

A short description of test [2]: qHTS assay to identify small molecule agonists of the TGF-beta/Smad signaling pathway (AID 1346859; active = well fitted activation curve with a large enough effect in the signal ratio in the repeat runs, not every such curve was filed as active; the % refers to the signal ratio; note: series mostly up to about 77 µM). Put shortly: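 Stable Smad binding element-beta-lactamase HEK 293T cells; 5 hr compound exposure at 37 C under 5% CO2; 2 hr room-temperature substrate step; fluorescence excited at 405 nm, collected at 460 nm and 530 nm.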
Test [3] addresses Thyrotropin-releasing hormone receptor (Homo sapiens) (UniProt P34981). As to the kind of experiment: qHTS assay to identify small molecule antagonists of the thyrotropin-releasing hormone receptor (TRHR) signaling pathway (AID 1346877; active = well fitted inhibition curve with a large enough effect in the repeat runs, not every such curve was filed as active; note: series mostly up to about 51 µM). Put shortly: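 Overnight-plated (18 h, 37 °C) HEK293 cells expressing TRHR were dye-loaded 2 h, treated with compound, then stimulated with TRH at 1 nM final. Fluorescence intensity was captured every second for 3 min.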

Test [4] has the same target. In words: qHTS assay to identify small molecule agonists of the thyrotropin-releasing hormone receptor (TRHR) signaling pathway (AID 1346891; calls by dose curve;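 note: HEK293 cells expressing TRHR with calcium dye readout; series mostly up to about 58 µM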). Put shortly:
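In 1536-format, 1500 TRHR-Hek293 cells per well grew 18 h, took up calcium dye for 2 h at 37 °C, received compound, and were read kinetically; 15-point titrations, triplicates.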

Test [5] can be described thus: Human pregnane X receptor (PXR) small molecule agonists, qHTS cell viability counter screen (AID 1346977). Note: nearly all actives have a fitted effect of over 50% in size. Put shortly:
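Readout is CellTiter-Fluor fluorescence from PXR-Luc HepG2 cells. Plated cells rested 5hr, then were treated with compounds for 24hr at 37C and 5% CO2, with reagent present during the last hour.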

A short description of test [6]: Caspase-3/7 induction in HepG2 cells by small molecules, qHTS assay (AID 1346978). Note: nearly all actives have a fitted effect of over 15% in size. Put shortly: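 Caspase-3/7 induction was measured by Caspase-Glo 3/7 luminescence (30 min, room temperature) after a 17 hr compound exposure of wild-type HepG2 cells seeded at 2,000 per well and pre-incubated 5 hr.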
A short description of test [7]: Caspase-3/7 induction in CHO-K1 cells by small molecules, qHTS cell viability counter screen (AID 1346979). Note: nearly all actives have a fitted effect of over 35% in size. Put shortly: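 To flag cytotoxic compounds, treated CHO-K1 wild-type cells were given CellTiter-Fluor at 16hr and read fluorescently after 1hr at 37C; the caspase-3/7 luminescence was measured in these same wells.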
Test [8] in a line: Caspase-3/7 induction in CHO-K1 cells by small molecules, qHTS assay (AID 1346980). Note: nearly all actives have a fitted effect of over 15% in size. Put shortly:
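Luminescent Caspase-Glo 3/7 read (30min, room temperature) quantified apoptosis induction. Cells were wild-type CHO-K1, treated with compound for 17hr at 37 C and 5% CO2.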

Test [9] in a line: Caspase-3/7 induction in HepG2 cells by small molecules, qHTS cell viability counter screen (AID 1346981). Note: series mostly up to about 92 µM; nearly all actives have a fitted effect of over 30% in size. Put shortly: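 Treatment of HepG2 cells with DMSO-delivered compounds ran 16 hr at 37 C following a 5-hr pre-incubation of 2,000 cells/well. CellTiter-Fluor fluorescence, read after 1 hr, served as the viability measure in a qHTS format.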
For test [10], the target named is Nuclear receptor subfamily 1 group I member 2 (Homo sapiens) (UniProt O75469). In words: Human pregnane X receptor (PXR) small molecule agonists, qHTS assay (AID 1346982). Note: nearly all actives have a fitted effect of over 35% in size. The gist of the method: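 Stable HepG2 line reporting PXR-mediated CYP3A4 expression via luciferase. Treatment: 24 hr with compounds in DMSO at 37 C. Detection: ONE-Glo luminescence.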
In test [11] the target is Cytochrome P450 2D6 (Homo sapiens) (UniProt P10635). In words: Cytochrome P450 Family 2 Subfamily D Member 6 (CYP2D6) small molecule antagonists: luciferase reporter qHTS assay (AID 1671196). Note: series mostly up to about 120 µM; nearly all actives have a fitted effect of over 50% in size. The gist of the method:
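Chemicals tested for interference with CYP2D6 activity; proluciferin substrate, NADPH regeneration, 1 h at room temperature, luminescent detection.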

The target in test [12] is Cytochrome P450 2C19 (Homo sapiens) (UniProt P33261). As to the kind of experiment: Cytochrome P450 Family 2 Subfamily C Member 19 (CYP2C19) small molecule antagonists: luciferase reporter qHTS assay (AID 1671197). For activity change, negative = inhibition: series mostly up to about 120 µM. Note: nearly all actives have a fitted effect of over 65% in size. Note: potency is the fitted concentration of half-maximal effect. Put shortly:
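Relative luminescence units recorded 20 min after the detection reagent stopped a 1 h, 37C CYP2C19 reaction on proluciferin substrate, which was started by NADPH regeneration following 10 min room-temperature compound preincubation; ketoconazole positive control.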
(A reporter such as luciferase makes a cellular process visible.)

In test [13] the target is Cytochrome P450 2C9 (Homo sapiens) (UniProt P11712). In words: Cytochrome P450 Family 2 Subfamily C Member 9 (CYP2C9) small molecule antagonists: luciferase reporter qHTS assay (AID 1671198). For activity change, negative = inhibition: series mostly up to about 120 µM. Note: nearly all actives have a fitted effect of over 50% in size. Note: potency is the fitted concentration of half-maximal effect. The gist of the method:
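Enzyme-substrate mix preincubated with compound 10 min at room temperature; reaction started with NADPH regeneration solution, 1 h 37C. Luminescent luciferin product read after 20 min detection reagent.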

For test [14], the target named is Voltage-gated inwardly rectifying potassium channel KCNH2 (Homo sapiens) (UniProt Q12809). As to the kind of experiment: Human Ether-a-go-go-Related Gene (hERG) channel small molecule antagonists: fluorescence cell-based qHTS assay (AID 1671200).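 Note: hERG-expressing U2OS cells given a thallium stimulus after FluxOR II dye loading; series mostly up to about 77 µM; nearly all actives have a fitted effect of over 50% in size.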 The gist of the method:
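Measured: Tl+ flux via fluorescence (480/540 nm) in hERG-expressing U2OS cells after 1 h dye loading at room temperature.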
(In general: Block of hERG is tested as a sign of cardiac risk.)

Test [15] deals with Cytochrome P450 3A4 (Homo sapiens) (UniProt P08684). In words: Cytochrome P450 Family 3 Subfamily A Member 4 (CYP3A4) small molecule antagonists: luciferase reporter qHTS assay (AID 1671201). Put shortly: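 Setup: enzyme-substrate mix, compound pin transfer, 10 min RT. Reaction: NADPH regeneration solution, 1 h RT. Readout: detection reagent stops turnover, luminescence measured after 20 min, expressed in relative luminescence units.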

Test [16] addresses Cytochrome P450 1A2 (Homo sapiens) (UniProt P05177). As to the kind of experiment: Cytochrome P450 Family 1 Subfamily A Member 2 (CYP1A2) small molecule antagonists: luciferase reporter qHTS assay (AID 1671199). For activity change, negative = inhibition: series mostly up to about 120 µM. Note: nearly all actives have a fitted effect of over 50% in size. Note: potency is the fitted concentration of half-maximal effect. The gist of the method: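 Read-out is luminescence from luciferin detection reagent (20 min) proportional to CYP1A2 activity; compounds in DMSO preincubated 10 min with enzyme and proluciferin substrate, then NADPH regeneration solution, 1 h, room temperature.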

A number with no mark means an inactive call. Results filed as inconclusive are left out. The source made the active and inactive calls. Unless noted, calls come from the whole dose curve; as a rule, active = well fitted curve in the direction sought with a large enough effect in the repeat runs; inconclusive = weak or mixed curves; inactive = no such curve, though single readings can be large; an effect the other way counts as inactive or inconclusive.

The values that follow come from PubChem BioAssay (Tox21).
% is set by controls: 0 for no effect and ±100 for the full control effect.

Sequence of Cytochrome P450 2D6 (Homo sapiens) (P10635 whole entry, looked up): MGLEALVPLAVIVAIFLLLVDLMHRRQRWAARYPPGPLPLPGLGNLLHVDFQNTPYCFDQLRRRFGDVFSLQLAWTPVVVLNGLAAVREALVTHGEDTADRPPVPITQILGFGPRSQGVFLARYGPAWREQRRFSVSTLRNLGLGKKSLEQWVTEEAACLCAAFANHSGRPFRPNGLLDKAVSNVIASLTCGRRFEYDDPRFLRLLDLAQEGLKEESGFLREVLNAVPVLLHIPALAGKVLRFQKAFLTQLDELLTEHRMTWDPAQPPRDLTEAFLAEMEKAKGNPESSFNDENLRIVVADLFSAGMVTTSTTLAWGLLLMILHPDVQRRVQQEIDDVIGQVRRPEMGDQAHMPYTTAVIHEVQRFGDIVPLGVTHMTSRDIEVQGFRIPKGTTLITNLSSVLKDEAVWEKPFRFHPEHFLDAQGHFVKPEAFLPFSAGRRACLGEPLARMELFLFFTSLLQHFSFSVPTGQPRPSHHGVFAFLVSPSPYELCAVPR
Sequence of Nuclear receptor subfamily 1 group I member 2 (Homo sapiens) (O75469 whole entry, looked up): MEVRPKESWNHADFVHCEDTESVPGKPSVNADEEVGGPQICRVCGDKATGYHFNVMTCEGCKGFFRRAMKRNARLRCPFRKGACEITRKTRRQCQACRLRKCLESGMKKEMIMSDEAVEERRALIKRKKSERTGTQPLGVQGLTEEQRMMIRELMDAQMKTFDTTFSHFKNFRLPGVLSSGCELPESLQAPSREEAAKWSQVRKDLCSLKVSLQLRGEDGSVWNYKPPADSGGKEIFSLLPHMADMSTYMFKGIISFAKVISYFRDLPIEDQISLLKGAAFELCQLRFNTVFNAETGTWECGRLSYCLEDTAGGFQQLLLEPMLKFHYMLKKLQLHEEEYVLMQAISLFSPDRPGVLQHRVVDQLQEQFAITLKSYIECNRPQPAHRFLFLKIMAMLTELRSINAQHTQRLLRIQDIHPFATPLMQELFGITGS
Sequence of Voltage-gated inwardly rectifying potassium channel KCNH2 (Homo sapiens) (Q12809 whole entry, looked up): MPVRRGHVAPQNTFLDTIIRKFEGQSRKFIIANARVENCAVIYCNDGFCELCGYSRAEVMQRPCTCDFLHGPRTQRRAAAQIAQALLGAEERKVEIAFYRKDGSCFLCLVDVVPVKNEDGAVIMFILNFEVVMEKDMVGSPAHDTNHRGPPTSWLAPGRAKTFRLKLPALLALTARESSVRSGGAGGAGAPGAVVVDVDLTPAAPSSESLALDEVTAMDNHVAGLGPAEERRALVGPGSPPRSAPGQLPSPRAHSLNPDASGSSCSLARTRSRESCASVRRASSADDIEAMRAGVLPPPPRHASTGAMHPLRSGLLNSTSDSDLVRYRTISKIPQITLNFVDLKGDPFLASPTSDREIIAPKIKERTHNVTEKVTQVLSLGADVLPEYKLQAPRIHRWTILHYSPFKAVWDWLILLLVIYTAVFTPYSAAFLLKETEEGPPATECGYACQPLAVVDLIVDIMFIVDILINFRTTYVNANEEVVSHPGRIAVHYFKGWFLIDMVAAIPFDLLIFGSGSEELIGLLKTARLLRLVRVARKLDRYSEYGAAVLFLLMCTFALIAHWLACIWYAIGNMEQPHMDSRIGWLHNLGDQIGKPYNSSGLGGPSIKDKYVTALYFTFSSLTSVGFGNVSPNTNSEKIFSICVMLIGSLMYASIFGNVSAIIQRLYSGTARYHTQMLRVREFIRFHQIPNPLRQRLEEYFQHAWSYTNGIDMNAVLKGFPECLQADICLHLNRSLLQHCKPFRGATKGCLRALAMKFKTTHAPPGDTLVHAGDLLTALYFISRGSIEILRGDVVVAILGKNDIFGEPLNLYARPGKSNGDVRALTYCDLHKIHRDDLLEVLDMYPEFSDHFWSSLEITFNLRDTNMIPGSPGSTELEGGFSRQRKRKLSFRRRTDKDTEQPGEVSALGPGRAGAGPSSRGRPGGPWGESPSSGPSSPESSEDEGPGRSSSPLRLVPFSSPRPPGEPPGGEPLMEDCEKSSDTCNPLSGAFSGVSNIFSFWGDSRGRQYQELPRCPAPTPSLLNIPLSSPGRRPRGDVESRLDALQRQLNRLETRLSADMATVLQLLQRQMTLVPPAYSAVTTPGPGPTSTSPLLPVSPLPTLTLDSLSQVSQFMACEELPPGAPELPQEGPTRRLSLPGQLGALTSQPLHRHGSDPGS
Sequence of Cytochrome P450 3A4 (Homo sapiens) (P08684 whole entry, looked up): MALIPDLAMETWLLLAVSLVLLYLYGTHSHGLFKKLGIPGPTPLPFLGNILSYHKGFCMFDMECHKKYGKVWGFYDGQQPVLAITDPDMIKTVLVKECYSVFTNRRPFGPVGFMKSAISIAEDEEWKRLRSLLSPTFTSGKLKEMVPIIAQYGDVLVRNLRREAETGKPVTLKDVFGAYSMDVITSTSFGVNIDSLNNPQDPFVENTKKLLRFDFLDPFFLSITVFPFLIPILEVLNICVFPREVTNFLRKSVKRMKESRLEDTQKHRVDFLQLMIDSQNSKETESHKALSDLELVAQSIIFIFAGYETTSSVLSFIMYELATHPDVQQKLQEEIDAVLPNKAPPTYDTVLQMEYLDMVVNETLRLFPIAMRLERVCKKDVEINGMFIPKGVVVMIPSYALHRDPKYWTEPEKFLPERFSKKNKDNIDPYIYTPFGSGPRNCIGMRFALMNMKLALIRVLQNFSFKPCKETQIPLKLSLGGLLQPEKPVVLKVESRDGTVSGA
Sequence of Cytochrome P450 2C19 (Homo sapiens) (P33261 whole entry, looked up): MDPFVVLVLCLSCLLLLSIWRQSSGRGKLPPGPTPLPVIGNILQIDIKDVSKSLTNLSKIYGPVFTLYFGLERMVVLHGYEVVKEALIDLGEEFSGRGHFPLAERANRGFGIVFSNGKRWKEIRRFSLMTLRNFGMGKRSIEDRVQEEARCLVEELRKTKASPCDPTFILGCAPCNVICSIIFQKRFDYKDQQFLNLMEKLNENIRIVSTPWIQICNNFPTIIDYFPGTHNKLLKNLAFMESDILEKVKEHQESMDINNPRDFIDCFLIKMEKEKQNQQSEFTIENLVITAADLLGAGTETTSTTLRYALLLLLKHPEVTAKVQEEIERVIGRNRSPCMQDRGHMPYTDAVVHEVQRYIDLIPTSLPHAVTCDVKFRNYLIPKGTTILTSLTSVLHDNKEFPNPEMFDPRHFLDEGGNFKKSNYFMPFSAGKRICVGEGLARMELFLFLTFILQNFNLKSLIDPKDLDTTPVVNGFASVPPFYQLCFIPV
Sequence of Cytochrome P450 2C9 (Homo sapiens) (P11712 whole entry, looked up): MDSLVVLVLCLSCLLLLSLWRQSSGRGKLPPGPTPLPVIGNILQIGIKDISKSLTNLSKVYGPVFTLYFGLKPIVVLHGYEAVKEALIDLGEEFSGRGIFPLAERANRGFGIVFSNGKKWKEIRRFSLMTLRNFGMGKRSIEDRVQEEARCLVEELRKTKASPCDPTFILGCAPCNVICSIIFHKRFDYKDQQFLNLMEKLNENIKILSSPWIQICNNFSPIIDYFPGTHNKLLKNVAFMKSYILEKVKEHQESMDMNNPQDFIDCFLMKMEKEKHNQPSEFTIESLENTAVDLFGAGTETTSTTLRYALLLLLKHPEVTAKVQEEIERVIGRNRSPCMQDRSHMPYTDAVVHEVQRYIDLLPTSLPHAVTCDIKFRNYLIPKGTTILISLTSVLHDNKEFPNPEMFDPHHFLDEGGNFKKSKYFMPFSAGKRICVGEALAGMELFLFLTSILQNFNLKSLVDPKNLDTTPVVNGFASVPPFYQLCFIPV
Sequence of Cytochrome P450 1A2 (Homo sapiens) (P05177 whole entry, looked up): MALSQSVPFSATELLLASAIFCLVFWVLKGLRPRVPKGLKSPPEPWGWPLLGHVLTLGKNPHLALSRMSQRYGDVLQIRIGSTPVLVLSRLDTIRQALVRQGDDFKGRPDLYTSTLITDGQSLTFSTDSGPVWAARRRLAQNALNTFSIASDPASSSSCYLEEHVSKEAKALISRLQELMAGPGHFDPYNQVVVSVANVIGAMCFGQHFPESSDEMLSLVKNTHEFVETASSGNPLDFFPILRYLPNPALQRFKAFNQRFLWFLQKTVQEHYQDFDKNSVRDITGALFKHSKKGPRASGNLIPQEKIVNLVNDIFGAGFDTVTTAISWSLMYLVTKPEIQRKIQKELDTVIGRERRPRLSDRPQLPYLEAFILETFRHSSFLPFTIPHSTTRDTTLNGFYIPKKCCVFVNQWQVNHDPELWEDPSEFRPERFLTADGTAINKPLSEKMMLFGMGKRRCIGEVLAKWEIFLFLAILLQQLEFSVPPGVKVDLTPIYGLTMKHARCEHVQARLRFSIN
Sequence of Thyrotropin-releasing hormone receptor (Homo sapiens) (P34981 whole entry, looked up): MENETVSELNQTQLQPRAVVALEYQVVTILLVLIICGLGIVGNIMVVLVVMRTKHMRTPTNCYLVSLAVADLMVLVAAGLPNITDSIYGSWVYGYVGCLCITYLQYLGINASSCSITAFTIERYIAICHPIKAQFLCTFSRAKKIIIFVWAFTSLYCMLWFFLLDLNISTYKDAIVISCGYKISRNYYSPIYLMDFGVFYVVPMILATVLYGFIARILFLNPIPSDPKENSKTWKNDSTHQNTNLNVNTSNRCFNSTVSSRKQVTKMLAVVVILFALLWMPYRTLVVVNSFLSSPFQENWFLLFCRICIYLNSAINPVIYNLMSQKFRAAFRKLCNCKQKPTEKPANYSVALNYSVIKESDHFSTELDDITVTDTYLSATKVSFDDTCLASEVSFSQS

Take `C1=CCC(c2ccccc2)CC1` (stereo not given): the result in [1], in [2], in [3], in [4], in [6] and in test [8] was inactive. Also, the Potency entry in [5], in [7], in test [9], in test [10], in [11] and in test [12] was “inactive” throughout. Also, the Potency result in test [13], in test [14] and in [15] was “inactive” throughout.
For `CC(C)(C)c1ccc(C=O)cc1`, the call in test [1], in test [2], in test [3], in test [4], in test [6] and in [8] was inactive. The Potency result in test [5], in test [7], in test [9], in test [10], in [11] and in test [12] was “inactive” throughout. Also, the Potency entry in [14] and in test [15] was “inactive” each time.
With `CC(C)COC(=O)COc1ccc(Cl)cc1Cl`, the outcome in [1], in test [2], in test [3], in test [4], in [6] and in [8] was inactive. Also, the Potency entry in test [5], in [7], in [9], in test [10], in test [11] and in test [15] was “inactive” throughout. In addition, the Potency was 56.3 µM (active) in test [12], 31.7 µM (active) in [13] and 20 µM (active) in test [16].
In the case of `O=C1NC2NC(=O)NC2N1` (stereo not given), the molecule was classed as inactive in test [1], in test [2], in test [3], in [4], in [6] and in test [8]. Also, the Potency entry in test [5], in test [7], in test [9], in test [10], in [11] and in test [12] was “inactive” throughout. The Potency result in test [13], in test [14] and in test [15] was “inactive” each time. Further, the Potency in test [16] was 35.6 µM (active).
Consider `CC(C)CCC(=O)CCC(C)C`, for which the outcome in [1], in test [2], in test [3], in test [4], in test [6] and in test [8] was inactive. The Potency entry in test [5], in test [7], in test [9], in test [10], in test [11] and in test [12] was “inactive” each time. Also, the Potency entry in test [13], in test [14] and in test [15] was “inactive” each time. The Potency in test [16] was 39.9 µM (active).
As for `CCCOCCOCCOCCO`, the result in test [1], in test [2], in test [3], in test [4], in test [6] and in test [8] was inactive. Further, the Potency entry in test [5], in test [7], in test [9], in test [10], in test [11] and in test [12] was “inactive” each time. The Potency result in test [13], in test [14] and in test [15] was “inactive” throughout.
In the case of `COCCOCCOCCOC`, the result in [1], in test [2], in test [3], in [4], in test [6] and in [8] was inactive. The Potency result in test [5], in [7], in [9], in test [10], in test [11] and in test [12] was “inactive” throughout. Besides, the Potency entry in test [16] and in test [14] was “inactive” throughout.
Consider `O=C(O)Cc1cccc(-c2cc(CCCCCCc3ccc(O[C@H]4O[C@H](CO)[C@@H](O)[C@H](O)[C@@H]4O)c(-c4cccc(CC(=O)O)c4)c3)ccc2O[C@H]2O[C@H](CO)[C@@H](O)[C@H](O)[C@@H]2O)c1`, for which the activity change, negative = cytotoxicity is 10.8% [at 0.29 µM] in [1], 17.5% [at 0.349 µM] in test [5], 2.17% [at 0.349 µM] in test [7] and 2.65% [at 0.349 µM] in test [9]. The activation in test [2] is -0.374% [at 0.29 µM]; in test [4], -0.342% [at 0.218 µM]; in test [10], -9.1% [at 0.349 µM]. Moreover, in test [3], the activity, negative = inhibition is 0.417% [at 0.194 µM]. Moreover, the caspase activation in test [6] is 0.734% [at 0.349 µM]. In addition, the caspase-3/7 activation in test [8] is 1.55% [at 0.349 µM]. For the same molecule, the activity change, negative = inhibition in test [11] was 0.276% [at 0.435 µM]; in test [12] it was 11.7% [at 0.435 µM]; in test [13] it was 0.681% [at 0.435 µM]; in [16], -0.131% [at 0.435 µM]; in test [14], -0.102% [at 0.29 µM]; in test [15], 0.205% [at 0.435 µM].
For the molecule `O=S1(=O)CCCC1`, the outcome in test [1], in test [2], in [3], in test [4], in test [6] and in [8] was inactive. Also, the Potency result in test [5], in test [7], in test [9], in test [10], in [11] and in test [12] was “inactive” each time. The Potency entry in [14] is “inactive”. Also, the Potency in test [16] is 40.2 µM (active).
